# Source: PubChem BioAssay (National Center for Advancing Translational Sciences (NCATS))
# A selection: hits, their analogues and other compounds. The true share with any hit is near 2.4%.
# Cruzain inh noDet = qHTS Assay for Promiscuous and Specific Inhibitors of Cruzain (without detergent) | Cruzipain (Trypanosoma cruzi), P25779 | purified cruzain, Z-FR-AMC fluorescence, no detergent | Potency, µM, inactives show max response, negative = inhibition, most hits filed as inhibitors | 200,000 compounds, 2.3% hits | AID 1476, 2009;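 also: plate controls were enzyme without inhibitor for no effect and buffer without enzyme for full effect; nearly all actives have a fitted effect of over 40% in size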
# Target sequence (P25779 123-467 limits assumed): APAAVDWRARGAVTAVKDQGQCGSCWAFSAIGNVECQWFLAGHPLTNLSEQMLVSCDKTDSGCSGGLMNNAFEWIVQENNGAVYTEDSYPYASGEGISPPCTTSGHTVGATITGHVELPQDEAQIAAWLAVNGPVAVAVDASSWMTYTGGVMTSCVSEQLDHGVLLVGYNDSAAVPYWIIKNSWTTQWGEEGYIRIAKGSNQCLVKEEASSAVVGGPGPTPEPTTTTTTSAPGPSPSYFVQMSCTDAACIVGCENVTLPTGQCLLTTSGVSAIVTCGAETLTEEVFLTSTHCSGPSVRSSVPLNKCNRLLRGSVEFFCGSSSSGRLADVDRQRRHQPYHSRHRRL
#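 Purified cruzain at 1.5 nM, pre-incubated 15 min with compound at room temperature in 100 mM sodium acetate pH 5.5, 5 mM DTT, 0.00005% Triton X-100. Reaction started with 2 uM Z-FR-AMC; AMC fluorescence increase over 60 s gives rate.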
# Cruzain inh Det = qHTS Assay for Promiscuous and Specific Inhibitors of Cruzain (with detergent). Potency, µM, for inactives: max response, negative = inhibition, most hits filed as inhibitors. purified cruzain, Z-FR-AMC fluorescence, 0.01% Triton. 200,000 compounds, 0.43% hits. Cruzipain (Trypanosoma cruzi), P25779;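 also: plate controls were neutral wells for no effect and buffer without enzyme for full effect; nearly all actives have a fitted effect of over 40% in size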
#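 Purified cruzain (1.5 nM final) was preincubated with compounds for 15 min at room temperature in 100 mM sodium acetate pH 5.5, 5 mM DTT, 0.01% Triton X-100. Reaction started with 2 uM Z-FR-AMC; AMC fluorescence change over 60 s gave activity.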
# * hit, by the source's call; u = inconclusive. Calls follow the shape of the dose curve; as a rule, active = well fitted curve in the direction sought with a large enough effect; inconclusive = small, poorly fitted or top-dose-only effect, or another doubt; inactive = no such curve, though single readings can be large; an effect the other way counts as inactive or inconclusive. Potency is read from the fitted curve at half-maximal effect.
SMILES,Cruzain inh noDet,Cruzain inh Det
CCOC(=O)N1CCN(CCC(=O)c2ccc(Cl)cc2)CC1,13µM*,14µM*
COc1ccc(/C=C(/CC(=O)NCc2ccc(Cl)cc2)c2nc3ccccc3s2)cc1,32µM*,-6%
O=C(NCc1ccc(OC(F)(F)F)cc1)C12CN(Cc3ccccc3)CC1C(c1cccc([N+](=O)[O-])c1)=NO2 (stereo not drawn),20µM*,1%
CCOC(=O)c1c(N)n(-c2ccc(OCC)cc2)c2nc3ccccc3nc12,-8%,1%
CCCc1cc2c(n1Cc1cc(F)cc(F)c1)C(C)C1CN(C(=O)c3ccccc3)C(C)(C(=O)OC)C21 (stereo not drawn),u,-5%
CC(C)c1ccc(C(=O)Nc2ccc(N3CCOCC3)cc2)cc1,-4%,-1%
CC(C)[C@H](NC(=O)c1ccccc1)C(=O)OCC(=O)Nc1ccc(Cl)cc1C(F)(F)F,-2%,-3%
Cc1ccc(CSc2nc(=O)c3c(n2C)NC(=O)CC3c2ccc(OC(C)C)cc2)cc1 (stereo not drawn),-2%,-5%
COC(=O)c1ccc(NC(=O)CSc2nc(C)cc(C)c2C(=O)Nc2ccccc2)cc1,-2%,-6%
CN(C)c1ccc(-c2nnn(CC(=O)Nc3ccccc3N3CCOCC3)n2)cc1,-12%,-16%
COc1ccc(C2NC(=O)N(C)C3=C2C(=O)N(c2ccc(F)cc2)C3)cc1 (stereo not drawn),-6%,-2%
COc1ccc(C(=O)NNC(=O)c2cc3cc([N+](=O)[O-])ccc3oc2=O)cc1OC,1%,-1%
Cc1noc(C)c1C(=O)OCC(=O)NC(c1ccccc1)c1ccccc1,-5%,1%
COc1ccc2c(c1)CC/C(=C/c1ccco1)C2=O,20µM*,22µM*
C=CCN(CC=C)S(=O)(=O)c1ccc(NC(=S)NC(=O)/C=C/c2cccc3ccccc23)cc1,4µM*,3%
O=C(Nc1cnc(N2CCN(c3ccccc3)CC2)c(C(=O)O)c1)c1cccs1,-4%,0%
O=c1[nH]c2ccccc2nc1C(Cl)c1ccccc1 (stereo not drawn),-15%,-2%
COC(=O)C1=C(C)Nc2nc(SCc3ccccc3)[nH]c(=O)c2C1c1cccs1 (stereo not drawn),25µM*,-1%
CN(C)C1(CNC(=O)COc2ccc([N+](=O)[O-])cc2)CCCCC1,-6%,-3%
Cc1ccccc1-n1c(SCC(N)=O)nc2sc(-c3ccccc3)cc2c1=O,10%,-5%
Cc1cccc(N2CCN(C(=O)c3cccn3-c3nnc(N4CCCCC4)s3)CC2)c1C,-13%,-5%
Cc1nn(-c2ccccc2)c(N2CCCC2)c1/C=N/O,4%,-1%
CN(C(=O)COC(=O)CNC(=O)c1sc2ccccc2c1Cl)c1ccccc1,7.9µM*,8.9µM*
COc1cccc(-c2nc(-c3ccc(NC(=O)c4cccnc4)cc3)no2)c1,19%,-4%
CCOC(=O)c1cc(-c2ccccc2)n(-c2cccc(C(=O)N(CC)c3ccccc3)c2)c1C,-10%,0%
SMILES,Cruzain inh noDet,Cruzain inh Det
COc1cc2c(cc1OC)C(C(C(=O)N(CCc1ccc(OC)c(OC)c1OC)CCc1ccc(OC)c(OC)c1OC)c1ccccc1)=NCC2 (stereo not drawn),u,1%
Cc1ccc(S(=O)(=O)c2nnn3c2nc(N2CCCC2)c2sccc23)cc1,11%,1%
N#Cc1sc2nc(-c3cccs3)cc(-c3ccc(Cl)cc3)c2c1N,13µM*,1%
CCc1cccc(C)c1NC(=O)CN1C(=O)c2c(c3ccccc3n2C)C1c1ccc(OC)cc1 (stereo not drawn),16%,-6%
CCNC(=O)c1ccc(NS(=O)(=O)c2ccccc2)cc1,-6%,4%
COc1ccc(C(=O)Nc2ccc3c(c2)Cc2ccccc2-3)cc1,10µM*,6%
CC1=NC(Nc2nc(C)c3ccccc3n2)=NC(C)(C)C1,16µM*,20µM*
Cc1cccc(NC(=O)CN2C(=O)N/C(=C/c3ccc(C)s3)C2=O)c1,4µM*,-4%
O=C(Nc1ccc(-c2nc3ccccc3s2)c(O)c1)c1ccc(Br)cc1,1%,0%
